Assay [1] concerns the target T1, Aspartate--tRNA(Asp/Asn) ligase (Mycobacterium tuberculosis (strain ATCC 25618 / H37Rv)) (UniProt P9WFW3). Note: in the data most compounds retested in dose-response had high values.
T1 sequence (whole entry): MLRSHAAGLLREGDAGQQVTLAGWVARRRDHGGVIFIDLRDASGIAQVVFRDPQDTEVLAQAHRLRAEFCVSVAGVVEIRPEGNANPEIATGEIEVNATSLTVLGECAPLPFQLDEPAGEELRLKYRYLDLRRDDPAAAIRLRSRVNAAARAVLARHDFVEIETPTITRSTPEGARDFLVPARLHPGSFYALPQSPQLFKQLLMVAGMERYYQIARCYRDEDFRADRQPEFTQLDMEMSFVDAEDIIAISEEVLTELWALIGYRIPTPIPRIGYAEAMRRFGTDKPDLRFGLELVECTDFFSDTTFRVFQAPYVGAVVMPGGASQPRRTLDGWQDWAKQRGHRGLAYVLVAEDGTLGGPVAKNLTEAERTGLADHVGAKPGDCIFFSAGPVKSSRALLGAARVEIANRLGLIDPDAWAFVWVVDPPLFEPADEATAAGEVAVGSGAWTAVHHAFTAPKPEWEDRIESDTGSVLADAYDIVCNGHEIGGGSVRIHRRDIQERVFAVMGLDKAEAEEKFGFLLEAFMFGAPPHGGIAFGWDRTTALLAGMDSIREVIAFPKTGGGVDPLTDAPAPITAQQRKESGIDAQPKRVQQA
The assay is described as follows: Assay for Asp RNA synthetase-1 from Mycobacterium tuberculosis. Set-up: scale not given: direction of the effect not stated beside the values. The settings on record: 30 µM. Type of assay: functional.

The target in assay [2] is Shiga toxin 2 (Escherichia coli O157:H7) (UniProt P09385+P09386). The assay is described as follows: E. coli 0.157:H7 Shiga Toxin SOP - stx2 screening assay. Type of assay: functional. Details: scale not given: direction of the effect not stated beside the values. The settings on record: 30 µM.

Molecules are shown by their SMILES.

For `CS(=O)(=O)NCc1n[nH]c2c1CCN(C(=O)c1ccsc1)C2`, the Percent Effect in assay [1] is 9.64%; in assay [2] it was -7.46%.

In the case of `O=C(NCc1ccco1)[C@H]1C[C@H]2OCC[C@H]2N(C(=O)c2ccncc2)C1`, the Percent Effect in assay [1] is 4.89%; in assay [2], 8.77%.

Consider `Cc1cc(C[C@@H]2COC[C@@H]2NC(=O)CN2CCCN(C)CC2)on1`, for which the Percent Effect was -1.58% in assay [1] and -5.15% in assay [2].

In the case of `Cc1ccc(OCCC(=O)N2CCN(c3cnccn3)CC2)cc1C`, the figures for the Percent Effect in assay [1] and in assay [2] were -0.856% and -12.8%, respectively.

In the case of `COc1cc(C(=O)Nc2nc(C)no2)ccc1C`, the Percent Effect was -0.143% in assay [1] and -2.1% in assay [2].

`CC(C)OCCOCc1cccc(NC(=O)NCc2ccccn2)c1`: the Percent Effect in assay [1] is 8.32%; in assay [2], -20.3%.

As for `CCS(=O)(=O)N1C[C@H]2CN(Cc3cccnc3)C(=O)[C@H]2C1`, the Percent Effect in assay [1] was 3.48%; in assay [2] it was -32.6%.

On to `COCc1ccccc1CNc1cc(N2CCCC2CO)ncn1` (configuration not stated), for which the Percent Effect was -1.49% in assay [1] and -4.23% in assay [2].

On to `COc1c(CNC2CCN(C(=O)C3CC3)CC2)c(C(C)C)nn1C`, for which the Percent Effect in assay [1] was determined as 1.69%; in assay [2], 29.5%.

For `O=C(COc1ccccc1)N1CCC[C@]2(C[C@H](OCC3CC3)CO2)C1`, the Percent Effect in assay [1] was 1.3%; in assay [2] it was -10.4%.

Consider `COc1ccc(OCCNCCn2cccn2)cc1`, for which the figures for the Percent Effect in assay [1] and in assay [2] were 1.29% and -27.4%, respectively.

Regarding `Cc1cc(C)n(CC2CCCN2CC(=O)N(C)Cc2cnn(C)c2)n1` (configuration not stated), the Percent Effect in assay [1] was -0.211%; in assay [2], 21.8%.

Regarding `NC(=O)c1cnn2c1NCC(CNCCc1ccco1)C2` (configuration not stated), the Percent Effect in assay [1] came to 0.367%; in assay [2] it was 26.6%.

Consider `CCc1nc(C2CCCN2CCn2cncn2)no1` (configuration not stated), for which the figures for the Percent Effect in assay [1] and in assay [2] were 0.0232% and -0.231%, respectively.

Turning to `Cn1ncc2c1C(COCC1CC1)CN(Cc1ccoc1)C2` (configuration not stated), the Percent Effect in assay [1] was -4.51%; in assay [2] it was -1.73%.

In the case of `O=C(COC(=O)Cc1cccs1)NCc1cccc(NC(=O)C2CC2)c1`, the Percent Effect was -1.66% in assay [1] and 28% in assay [2].

Turning to `CC(C)c1n[nH]c(C2CN(C(=O)CCn3ccccc3=O)CCO2)n1` (configuration not stated), the values for the Percent Effect in assay [1] and in assay [2] were -1.85% and 10.2%, respectively.

For the compound `Cc1cnn(CC2CN(Cc3nc(-c4ccoc4)no3)CCO2)c1` (configuration not stated), the Percent Effect in assay [1] was -3.63%; in assay [2], 24%.

As to `COc1ccc(CNCc2ccnc(N3CCCCC3)c2)cc1OC`, the Percent Effect in assay [1] is -2.15%; in assay [2], -57.5%.

`CC(=O)c1cccc(NC(=O)CN2CCCCC2C2OCCO2)c1` (configuration not stated): the results for the Percent Effect in assay [1] and in assay [2] were 1.76% and -1.62%, respectively.

Consider `CN(C)C(=O)COCc1cncc2c1CCN(Cc1nccn1C)C2`, for which the Percent Effect in assay [1] was 10.5%; in assay [2], -47.9%.

In the case of `Cc1noc(C)c1CN1C[C@@H]2COC[C@H](C(=O)N3CCCCO3)[C@@H]2C1`, the Percent Effect in assay [1] amounted to 4.46%; in assay [2] it was 5.31%.

Regarding `CCC(CC)C(=O)N1CCC2(C1)CN(c1ccccc1)C(=O)CN2C` (configuration not stated), the Percent Effect in assay [1] was -4.01%; in assay [2], -3.77%.

As for `Cn1cnc(S(=O)(=O)N2CCN(Cc3ccco3)CC2)c1Cl`, the Percent Effect is -2.54% in assay [1] and 13.8% in assay [2].

For the compound `CNc1nc2c(s1)C(=O)CN(C(=O)NCc1ccccc1)C2`, the figures for the Percent Effect in assay [1] and in assay [2] were 1.63% and -6.79%, respectively.

As to `CC(=O)N1CCCCC1c1nc(N)ncc1-c1ccccc1` (configuration not stated), the Percent Effect was 5.78% in assay [1] and 4.38% in assay [2].

Turning to `CC(O)CN1CCC(CNCc2c[nH]nc2C(C)(C)C)CC1` (configuration not stated), the Percent Effect in assay [1] is 0.384%; in assay [2], 14.9%.

With `CC(C)CCCNC(=O)Nc1ccc(F)c(C(N)=O)c1`, the Percent Effect in assay [1] was -3.06%; in assay [2] it was -45.5%.

On to `Cc1nn(C)c(C)c1C1COCCN1C(=O)c1cnc(N)c(Cl)c1` (configuration not stated), for which the Percent Effect in assay [1] is 0.88%; in assay [2], -23.7%.

In the case of `COCCO[C@@H]1CCN(C(=O)c2ccc(C)o2)[C@@H]1Cc1cnn(C)c1`, the Percent Effect in assay [1] is 2.6%; in assay [2] it was 2.85%.

Consider `CNc1cc(C)nc(C2CN(Cc3ccc(C)nc3)CCO2)c1` (configuration not stated), for which the Percent Effect was 0.61% in assay [1] and 3.79% in assay [2].

For the compound `CN1CCCc2cc(CNC(=O)c3ccc(NC4CC4)nc3)ccc21`, the Percent Effect in assay [1] was -3.1%; in assay [2] it was -12.6%.

`CCCS(=O)(=O)N1CCN(c2cc(-n3nc(C)cc3C)nc(C)n2)CC1`: the Percent Effect is -3.15% in assay [1] and -4.71% in assay [2].

Take `OC(COCc1cccs1)CN1CCC(c2ccn[nH]2)CC1` (configuration not stated): the Percent Effect in assay [1] was 1.71%; in assay [2], -8.34%.

For the compound `Cc1cncc(C2CCCN(Cc3cccn3C)C2)n1` (configuration not stated), the results for the Percent Effect in assay [1] and in assay [2] were 0.162% and 10.2%, respectively.

As for `CC(NC(=O)N1CCN(CCc2ccccc2)CC1)c1nncn1C` (configuration not stated), the Percent Effect in assay [1] is -7.6%; in assay [2] it was -13.8%.

`CCN(CC)Cc1cn2c(n1)CN(C(=O)c1cnccn1)CC2`: the Percent Effect in assay [1] was 0.29%; in assay [2] it was 5.28%.

With `COc1ccnc(N2CCN(CC(=O)N3CCOCC3)CC2)n1`, the Percent Effect in assay [1] was -1.91%; in assay [2], 26.3%.

`Cc1cc(=O)n(CC(=O)NCCC(C)C)c(-c2cccc(Cl)c2)n1`: the Percent Effect was 12.2% in assay [1] and -9.6% in assay [2].

`Cc1ccc(CC(=O)N2CCCCC2c2nc(C)cs2)cn1` (configuration not stated): the Percent Effect is -2.2% in assay [1] and 1.25% in assay [2].

As to `CO[C@H]1CN(Cc2cccc(C#N)c2)[C@@H]2COC[C@H]12`, the Percent Effect in assay [1] was 4.8%; in assay [2], -22.2%.

In the case of `Cc1ccc2c(c1)C1(CC2)CCN(c2nncs2)CC1`, the Percent Effect in assay [1] was determined as 1.71%; in assay [2], 6.27%.

Take `CN(Cc1nnc(-c2ccco2)o1)C1CCCN(c2cccnn2)C1` (configuration not stated): the Percent Effect in assay [1] is 0.611%; in assay [2], -78.7%.

In the case of `CC(C)n1cc(CN2CCCN(C(=O)c3nccnc3N)CC2)cn1`, the Percent Effect was 6.6% in assay [1] and -11.2% in assay [2].

Take `COCc1cc(NCCc2ccc(F)cc2)n2nccc2n1`: the Percent Effect in assay [1] was 4.6%; in assay [2], 4.14%.

For `O=C(NCCCN1CCCC1=O)Nc1ccc(Br)cc1Cl`, the Percent Effect in assay [1] was -2.15%; in assay [2], -11%.

Turning to `COCCN1CCC(NC(=O)C2(c3cc(C)cc(C)c3)CC2)CC1`, the Percent Effect in assay [1] is -4.05%; in assay [2] it was 22.9%.

Regarding `CN(C(=O)c1ccccc1Cl)C1CCN(c2ccccn2)CC1`, the Percent Effect in assay [1] came to 5.42%; in assay [2] it was 19.1%.

Regarding `COCC1CC2(CCN(C(=O)c3cccn3C)CC2)CN1C(C)C` (configuration not stated), the figures for the Percent Effect in assay [1] and in assay [2] were -3.53% and -6.37%, respectively.

Regarding `Cc1ncccc1CNCC1CCN(CC(O)c2ccccc2)CC1` (configuration not stated), the results for the Percent Effect in assay [1] and in assay [2] were 0.218% and -34.9%, respectively.

Take `CCN(Cc1ccccc1)C(=O)CN1CCCC(Cn2cncn2)C1` (configuration not stated): the values for the Percent Effect in assay [1] and in assay [2] were 2.11% and 3.34%, respectively.

These data come from ChEMBL document CHEMBL3988442, “University of Dundee, Small-Polar-MMV Screening Library” (2021).
